Source: PubChem (National Center for Advancing Translational Sciences (NCATS))
FLuc inh-1: Firefly luciferase inhibition profiling of diverse chemical library using quantitative high-throughput screening. Potency, µM (titrated, usually from 115 µM), hits mostly inhibitors. Luciferin 4-monooxygenase (Photinus pyralis), P08659. 76,000 compounds, 2.5% hits. purified P. pyralis luciferase, luminescence, biochemical; also: % is scaled to controls: 0 for no effect and ±100 for the full control effect; nearly all actives have a fitted effect of over 65% in size
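FLuc 10nM, D-luciferin 10uM, ATP 10uM, Mg acetate 10mM, Tris acetate pH 7.5, Tween/BSA; cpd qHTS; enzyme added last; CCD luminescence.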
HEK cytotox: Cytotoxic Profiling in HEK 293 Cell Line of Diverse Libraries Using Quantitative High-Throughput Screening; Potency, µM (top dose mostly 115 µM), without a hit: top-dose activity change, negative = cytotoxicity, most hits filed as inhibitors; 94,000 compounds, 6.6% hits; HEK 293 viability, ATP luminescence (CellTiter-Glo), 48-72 h; also: % is scaled to controls: 0 for no effect and ±100 for the full control effect; nearly all actives have a fitted effect of over 60% in size
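qHTS cytotoxicity; HEK 293, 250 cells/well; compound pinned; 48 or 72 hr, 37 degree Celsius, 5% CO2, 95% humidity; CellTiter-Glo, 10 min RT; luminescence (ATP).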
3T3 cytotox: Cytotoxic Profiling in NIH 3T3 Cell Line of Diverse Libraries Using Quantitative High-Throughput Screening | NIH 3T3 viability, CellTiter-Glo ATP luminescence, 48-72 h | Potency, µM (titrated, usually from 96.7 µM), for inactives: top-dose activity change, negative = cytotoxicity, most hits filed as inhibitors | 94,000 compounds, 4.3% hits; also: % is scaled to controls: 0 for no effect and ±100 for the full control effect; nearly all actives have a fitted effect of over 55% in size
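ATP-dependent luminescence (CellTiter-Glo) served as the viability signal for NIH 3T3 cells treated with compound for 48 or 72 hr at 37 °C.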
NPR1 antag: Natriuretic polypeptide receptor (hNpr1) antagonism - Primary qHTS; HEK293 hNpr1 GloSensor cGMP, ANP-stimulated luminescence; Potency, µM (top dose mostly 46.3 µM), for inactives: at the highest dose activity change, negative = inhibition, hits mostly inhibitors; AID 1347048, 2019; 76,000 compounds, 1.6% hits; calls by dose curve; also: % is scaled to controls: 0 for no effect and ±100 for the full control effect; nearly all actives have a fitted effect of over 60% in size
Target sequence (P16066 whole entry, looked up): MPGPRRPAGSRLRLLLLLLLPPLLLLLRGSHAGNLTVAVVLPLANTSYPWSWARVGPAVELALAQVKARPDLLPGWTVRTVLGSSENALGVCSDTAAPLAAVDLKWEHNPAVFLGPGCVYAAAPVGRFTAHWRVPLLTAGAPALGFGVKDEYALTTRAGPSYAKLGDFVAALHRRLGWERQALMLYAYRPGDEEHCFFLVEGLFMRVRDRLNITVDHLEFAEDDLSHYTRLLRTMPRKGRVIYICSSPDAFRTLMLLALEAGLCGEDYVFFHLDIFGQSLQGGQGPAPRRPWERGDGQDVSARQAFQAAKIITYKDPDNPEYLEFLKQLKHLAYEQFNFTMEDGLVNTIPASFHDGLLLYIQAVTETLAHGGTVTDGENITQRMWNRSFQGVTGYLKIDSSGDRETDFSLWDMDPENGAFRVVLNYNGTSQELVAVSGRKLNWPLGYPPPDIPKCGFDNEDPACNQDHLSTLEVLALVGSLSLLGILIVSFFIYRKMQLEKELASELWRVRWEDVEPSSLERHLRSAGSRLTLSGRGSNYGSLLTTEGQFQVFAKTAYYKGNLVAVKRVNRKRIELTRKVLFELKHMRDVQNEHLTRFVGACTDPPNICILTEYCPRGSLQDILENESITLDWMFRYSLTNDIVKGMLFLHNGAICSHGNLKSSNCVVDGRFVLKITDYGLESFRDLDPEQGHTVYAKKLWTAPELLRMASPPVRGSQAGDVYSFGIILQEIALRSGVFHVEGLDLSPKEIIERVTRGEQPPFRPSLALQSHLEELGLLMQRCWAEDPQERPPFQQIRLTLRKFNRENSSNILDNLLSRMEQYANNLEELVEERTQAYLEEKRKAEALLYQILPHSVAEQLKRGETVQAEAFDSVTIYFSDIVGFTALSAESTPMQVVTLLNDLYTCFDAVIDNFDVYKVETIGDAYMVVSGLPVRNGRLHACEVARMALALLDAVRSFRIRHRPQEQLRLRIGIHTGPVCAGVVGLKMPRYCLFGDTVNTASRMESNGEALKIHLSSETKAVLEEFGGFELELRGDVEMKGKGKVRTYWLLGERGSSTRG
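Compound pre-incubated 30 min at room temperature on GloSensor-loaded HEK293 cells stably carrying hNpr1 and the pGS-40F cGMP biosensor. Stimulation uses hNppA at 0.1 nM final; luminescence is taken at baseline and 20 min post-agonist.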
FLuc SDR -ATP: Firefly luciferase (FLuc-C-HiBiT) SDR gain of signal screen - without ATP. shares compounds with FLuc inh-1. Purified FLuc-C-HiBiT, Nano-Glo HiBiT luminescence, no ATP. Potency, µM (doses to about 32.7 µM), for the others: at the top dose activation (signal gain), most hits filed as activators. 1,300 compounds, 7.8% hits; also: nearly all actives have a fitted effect of over 55% in size
FLuc SDR ATP: Firefly luciferase (FLuc-C-HiBiT) SDR gain of signal screen - plus ATP; shares compounds with FLuc inh-1; purified FLuc-C-HiBiT + ATP, HiBiT complementation luminescence; Potency, µM (top dose mostly 32.7 µM), for inactives: at the highest dose activation (gain of signal), most hits filed as activators; 1,300 compounds, 8.7% hits; AID 1963319, 2024;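 also: signal reports ligand binding via conformational change of the enzyme rather than luciferase catalysis; % of control where 0% means no effect; nearly all actives have a fitted effect of over 55% in size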
FLuc inh-2: Firefly luciferase (FLuc-C-HiBiT) enzymatic inhibition screen - Functional assay. shares compounds with FLuc inh-1. purified FLuc-C-HiBiT enzyme, luciferin luminescence. Potency, µM (doses to about 32.7 µM), for the others: top-dose activity change, negative = inhibition, most hits filed as inhibitors. 1,300 compounds, 42% hits. AID 1963320, 2024; also: % is scaled to controls: 0 for no effect and ±100 for the full control effect; nearly all actives have a fitted effect of over 70% in size
* marks the source's active call; other numbers are inactive results; i = inactive; ? = inconclusive; . = no result given; [ ] = remark or other dose. An excerpt weighted towards active compounds, which were near 11% of everything screened. Unless noted, calls follow the shape of the dose curve; as a rule, active = well fitted curve in the direction sought with a large enough effect; inconclusive = small, poorly fitted or top-dose-only effect, or another doubt; inactive = no such curve, though single readings can be large; an effect the other way counts as inactive or inconclusive. Potency is read from the fitted curve at half-maximal effect.

SMILES | FLuc inh-1 | HEK cytotox | 3T3 cytotox | NPR1 antag | FLuc SDR -ATP | FLuc SDR ATP | FLuc inh-2
CCOC(=O)[C@@H]1[C@@H](OC(N)=O)C(=O)N(C(C)C)C12CCN(C(=O)Cc1cccs1)CC2 | . | 4.5% | ? | . | . | . | .
COCCN1CCOc2nc(-c3cccc(N(C)C)c3)ncc2C1=O | . | . | . | . | 28.1%[49.3 µM] | ? | ?
COc1cccc(C(=O)Nc2cccc(OCc3cc(=O)n4c5c(sc4n3)CCCC5)c2)c1 | . | . | . | . | 21.2% | 11.0% | ?
CC(C)Cc1noc(-c2ccc(N3CCC(O)CC3)nc2)n1 | 0.794µM* | -26.8% | ? | 8.91µM* | 24.0% | ? | 5.56µM*
Cc1ccc(CNC(=O)Cn2c(N3CCC(C)CC3)nc(C)cc2=O)cc1 | i | ? | -19.2% | 0.3% | . | . | .
CCOC(=O)c1ccc(NC(=O)c2csc3c2CCCC3)cc1 | . | . | . | . | 15.6% | 10.9% | ?
CNC(=O)[C@@H]1CN(C(=O)c2cccc(C)n2)C[C@H]1COC | i | -15.8% | -27.8% | 6.2% | . | . | .
O[C@H]1[C@H](NCc2ccc(F)cc2)[C@H]2CO[C@H](O2)[C@@H]1Oc1ccccc1 | i | -19.8%[172 µM] | -3.4%[138 µM] | 0.3%[70.6 µM] | . | . | .
CC1CCCN(c2ncnc3c2cnn3-c2ccc(F)cc2)C1 (stereo not drawn) | . | . | . | . | 2.21µM* | ? | 0.7µM*
COc1cccc(-c2noc(-c3ccc(N4CCCC(CO)C4)nc3)n2)c1OC (stereo not drawn) | 1.78µM* | ? | ? | -29.3% | ? | ? | 2.79µM*
COc1ccc(-c2ncc3c(n2)OCCN(Cc2ccccc2)C3=O)cc1 | 2.51µM* | ? | ? | 28.2µM* | 19.0%[49.3 µM] | 15.0%[49.3 µM] | ?
Cn1ncc2c(C(=O)NCc3cccnc3)cc(-c3ccc([S+](C)(=O)[O-])cc3)nc21 | . | -5.0% | ? | . | . | . | .
COc1ccccc1-c1nc(N2CCOCC2)cc2c1CN(c1ccccc1)C2=O | ? | ? | -30.8%[138 µM] | 2.3%[70.6 µM] | . | . | .
COc1ccc(NC(=O)N2CCc3c(C(=O)N(C)Cc4ccco4)cccc32)cc1 | 3.98µM* | ? | -26.8% | ? | ? | 2.48µM* | 1.76µM*
CN(Cc1ccc(-c2ccccc2)cc1)Cc1cccc(OC(F)(F)F)c1 | i | -4.2% | -22.9% | 0.0% | . | . | .
CCCc1nnc(C[C@@H]2C[C@@H](C(C)C)[C@H](CN3CCC(O)CC3)C=C2C)o1 | i | 3.9%[172 µM] | -1.4%[174 µM] | 2.7%[70.6 µM] | . | . | .
Nc1nc2c(ncn2COCCO)c(=O)[nH]1 | . | . | . | . | 17.7% | 13.9% | -0.8%
O=C(NC1CCN(c2ccnc3ccnn23)CC1)c1ccc(Cl)nc1 | . | ? | -23.7% | . | . | . | .
CCC(CC)C(=O)Nc1cccc(-c2nc3ccccc3s2)c1 | . | . | . | . | 26.2% | 7.3% | ?
O=C1c2cnc(-c3cccc(C(F)(F)F)c3)nc2OCCN1Cc1ccccc1 | ? | ? | ? | -3.8%[70.6 µM] | . | . | .
COc1ccc(CCNC(=O)c2c(C)noc2-c2cccs2)cc1OC | i | -9.6% | ? | 1.8% | . | . | .
O=C(OCc1ccccc1)N1CCOCC12CCN(Cc1cccnc1)CC2 | i | ? | ? | -8.6%[70.6 µM] | . | . | .
C[S+](=O)([O-])CCn1ncc2cc(OCc3cccc(-c4cccnc4)c3)ccc21 | 5.01µM* | 79.4µM* | ? | 28.2µM* | 22.9%[49.3 µM] | ? | 16.1µM*
COc1cccc(-n2cnc3c(N/N=C/c4ccncc4)ncnc32)c1 | . | . | . | . | 24.4% | 13.6% | ?
CCOc1ccccc1CNC(=O)c1noc(-c2ccc3c(c2)OCO3)n1 | ? | ? | ? | -6.2% | . | . | .
SMILES | FLuc inh-1 | HEK cytotox | 3T3 cytotox | NPR1 antag | FLuc SDR -ATP | FLuc SDR ATP | FLuc inh-2
COc1ccc(CNC(=O)C[C@@H]2C[C@@H](C(C)C)[C@H](CNC(=O)c3cccnc3)C=C2C)cc1 | 14.1µM* | ? | ? | -12.8% | 10.8% | 9.6% | 7.0%
COc1ccc(C(=O)Nc2cccc(-c3nc4ccccc4s3)c2)cc1 | . | . | . | . | 13.6% | 9.2% | -15.1%
Cc1noc(C)c1-c1cc2cc(CN(C)C)oc2c(NCc2cccc(F)c2)n1 | i | ? | ? | -2.1%[70.6 µM] | . | . | .
OCc1cn(CC2CCN(c3ncnc4nc[nH]c34)CC2)nn1 | i | -3.7% | i | 3.1% | 9.2% | 7.5% | -2.3%
Cc1cccc(CNC(=O)Cc2csc3ccccc23)c1 | . | . | . | . | 15.5% | 11.7% | -17.3%
O=C(c1ccncc1)N1CC2CCC(C1)N2Cc1cccc(-c2ccsc2)c1 | . | ? | -24.9% | . | . | . | .
CCOC(=O)C1(Cc2ccccc2F)CCCN(C(=O)c2coc3c2C(=O)CCC3)C1 (stereo not drawn) | i | ? | -15.9% | 2.7% | . | . | .
O=C1C[C@H]2CC[C@@H](CN1)N2Cc1ccc(OCc2ccccc2)cc1 | 11.2µM* | ? | ? | ? | 12.9% | 11.0% | ?
O=C(N1c2ccccc2CC1c1noc(C2CCOCC2)n1)C1(c2ccccc2)CC1 (stereo not drawn) | 8.91µM* | ? | -23.5% | -20.8% | 19.3% | 14.5% | ?
COc1cccc(CCC(=O)N2CCCC(Nc3ccc(F)cc3)C2)c1 (stereo not drawn) | i | ? | -25.0% | -7.3% | . | . | .
COc1ccccc1Nc1cnc2ccc(-c3cccc(CO)c3)nn12 | i | ? | ? | ? | . | . | .
Cn1cccc1C(=O)N1CCN(c2cc(-c3ccc(Cl)cc3)[nH]n2)CC1 | i | ? | ? | -20.3% | . | . | .
COc1ccc(-c2nccc3c(=O)cc(N4CCN(C)CC4)oc23)cn1 | i | i | ? | -0.8%[70.6 µM] | . | . | .
COc1cc(OC)cc(C(=O)N2CCN(c3cc(-c4cccs4)[nH]n3)CC2)c1 | i | ? | ? | -17.5% | . | . | .
